# From PubChem BioAssay AID431 (Sanford-Burnham Center for Chemical Genomics, 2006)
# Out of some 63,000 compounds screened, about 1,100 (1.7%) were called active. The sample holds actives, similar compounds and a random draw of the others, so the mix is not that of the screen.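 Rule for the calls: active = compounds whose percent cytotoxicity in the single-dose primary screen, scaled between solvent and toxic-drug controls, exceeds 50; inactive = the rest.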 Results with a measured potency or affinity are listed apart.
# Assay: viability loss of HPDE-C7K cells – cell-based, fluorescence, HTS, primary screen (AID 431);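 note: 0% = DMSO solvent wells and 100% = doxorubicin-treated wells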
# Settings: HPDE-C7K KRASV12 cells, Alamar Blue viability, 48 h; at 10 µM; active compounds read high
row,SMILES,cytotoxicity
1,Cc1ccc2c(c1)c1c3n2CC(=C2C(=O)OC(C)(C)OC2=O)NC3CCC1 (stereo unspecified),33.1% (inactive)
2,c1ccc(-c2nc(NCc3ccco3)c3ccccc3n2)nc1,20% (inactive)
3,Cn1cc(/C=N/n2cnc3scc(-c4ccc(Cl)cc4)c3c2=O)c2ccccc21,77.5% (active)
4,COc1ccc(-c2nc(SCC(=O)NCc3ccco3)c(-c3ccccc3)[nH]2)cc1OC,-6.7% (inactive)
5,COc1ccc(S(=O)(=O)N(C)CC(=O)Nc2cccc(C(C)=O)c2)cc1,-14.2% (inactive)
6,O=C(c1ccc(Cl)cc1)c1ccc(OCC(O)CN2CCOCC2)cc1 (stereo unspecified),2.3% (inactive)
7,O=C(NCc1ccc2c(c1)OCO2)c1nnc(Cc2ccc(Cl)cc2)o1,1.6% (inactive)
8,COC(=O)c1ccc(C2C(C#N)=C(N)Oc3cc(C)n(C)c(=O)c32)cc1 (stereo unspecified),-10.1% (inactive)
9,O=C(c1ccccc1)c1coc2ccc(O)c(Cl)c12,-15% (inactive)
10,CC(C)Oc1ccc(NC(=O)Oc2ccccc2)cc1,3.4% (inactive)
11,COc1ccc(CNC(=O)Cc2ccc(OC)c(S(=O)(=O)N3CCOCC3)c2)cc1,3.6% (inactive)
12,COc1ccccc1-c1nnc(NC(=O)c2ccc(S(=O)(=O)N(C)C)cc2)o1,-3.2% (inactive)
13,Cc1ccc(C)c(Cn2c(=O)n(CCC(=O)NCc3ccco3)c(=O)c3ccccc32)c1,3% (inactive)
14,CC1(C)CC(=O)C2=C(C1)NC(SCC(=O)Nc1ccccc1)=C(C#N)C2c1ccco1 (stereo unspecified),-6.1% (inactive)
15,COc1ccccc1CC(=O)N1CCN(c2cccc(C(F)(F)F)c2)CC1,-1.7% (inactive)
16,COC(=O)c1c(N)sc(C(C)=O)c1C,0% (inactive)
17,Cc1nn(C)c(C)c1S(=O)(=O)NC1CCCC1,-13% (inactive)
18,CCC(c1nnnn1C1CCCCC1)N(Cc1ccco1)Cc1cc2ccc(OC)cc2[nH]c1=O (stereo unspecified),64.5% (active)
19,O=C(Nc1ccc(N2CCN(Cc3ccccc3Cl)CC2)cc1)c1cccnc1,16.7% (inactive)
20,COc1ccc(-c2nnnn2-c2ccccc2OC)cc1,36.6% (inactive)
21,COc1ccc(-c2nsc3c(N4CCN(S(=O)(=O)c5ccccc5)CC4)ncnc23)cc1,56.4% (active)
22,CC1CCc2c(sc3ncnc(SCC(=O)N4CCN(C(=O)c5ccco5)CC4)c23)C1 (stereo unspecified),2.5% (inactive)
23,COc1ccc(C(=O)CSc2nnc(-c3ccccn3)n2Cc2ccco2)cc1,5% (inactive)
24,O=C(O)CCn1[nH]c(=O)ccc1=O,-18.2% (inactive)

row,SMILES,cytotoxicity
1,Cc1cc2n(n1)C(c1ccccc1Cl)Nc1ccccc1-2 (stereo unspecified),18.6% (inactive)
2,CCOC(=O)Nc1ccc2c(c1)N(C(=O)CN1CCN(C)CC1)c1ccccc1S2,5.6% (inactive)
3,CCOC(=O)CSC1=C(C#N)C(c2ccc3c(c2)OCO3)CC(=O)N1 (stereo unspecified),27.9% (inactive)
4,COc1ccc(CNC(=O)C(C#N)c2nc3ccccc3nc2N2CCN(C)CC2)cc1 (stereo unspecified),76.5% (active)
5,COC(=O)C(C(=O)Nc1cc(C)on1)C1CCCCCC1 (stereo unspecified),-4.9% (inactive)
6,O=C(Nc1ccc2c(c1)OCO2)c1ccc(Br)c(S(=O)(=O)N2CCCC2)c1,14.5% (inactive)
7,O=C(CCCOc1ccc(Cl)cc1Cl)N1CCN(c2ccccn2)CC1,1.2% (inactive)
8,CCn1c(SCC(=O)Nc2ccc(S(N)(=O)=O)cc2)nnc1-c1cccc(OC)c1,6.1% (inactive)
9,COc1cccc(C(=O)Nc2ccc(NC(=O)C(C)(C)C)cn2)c1,19.5% (inactive)
10,Nc1nc(Cl)nc2c1ncn2[C@@H]1O[C@H](CO)[C@@H](O)[C@H]1O,2.5% (inactive)
11,CCOC(=O)c1c(N)n[nH]c1-c1ccc(OC)cc1,6.6% (inactive)
12,O=C1CCC(=O)N1c1cccc(-c2nc3ccccc3o2)c1,1.5% (inactive)
13,CCOC(=O)c1c(N)sc(=S)c2c1CCC2,10.6% (inactive)
14,Cc1ccc(S(=O)(=O)C(C#N)c2nc3ccccc3nc2N2CC(C)OC(C)C2)cc1C (stereo unspecified),76.5% (active)
15,COc1ccccc1C(=O)N1CCN(c2cccc(C(F)(F)F)c2)CC1,62.5% (active)
16,COc1ccccc1N1CCN(CC(O)COc2cccc3ccccc23)CC1 (stereo unspecified),51.3% (active)
17,O=C1CC(c2ccccc2)n2nc(N3C(=O)CCC3=O)nc2N1 (stereo unspecified),2.8% (inactive)
18,N#CC(C#N)=c1ccc2c(c1)N1C3=C(CCCC3)CC3CCCCC31N=2 (stereo unspecified),71.7% (active)
19,O=C(Nc1ccccc1F)C1CCCN(S(=O)(=O)c2cccc3cccnc23)C1 (stereo unspecified),7% (inactive)
20,Cc1ccc(S(=O)(=O)NC(C)C(=O)NC2CCCCCC2)cc1 (stereo unspecified),1% (inactive)
21,CCOC(=O)C1=C(N2CCCCC2)c2cc3c(n2C1=O)CCCC3,3.2% (inactive)
22,CCCn1c(NCc2ccco2)nc2ccccc21,-3.7% (inactive)
23,COc1ccc2c(c1)N1CCN=C1N2C,-12% (inactive)
24,C#CC(C)(C)NC(=O)c1ccccc1OC,-11.3% (inactive)

row,SMILES,cytotoxicity
1,Cc1cc2nc(C(F)(F)F)[nH]c(=O)n2n1,2.8% (inactive)
2,COc1ccc(OC)c(NC(=O)CN2CCC(C(=O)c3ccc(C)cc3)CC2)c1,4.8% (inactive)
3,CC(=O)c1ccccc1OC(=O)c1ccco1,-0.8% (inactive)
4,CCCCOC(=O)CSc1nc(N)c(C#N)c(-c2ccc(OC)cc2)c1C#N,-26.1% (inactive)
5,COc1ccc(-c2nnc(SCc3ccccc3)n2N)cc1,-12.1% (inactive)
6,Cc1ccc(Cl)cc1N(CC(=O)NC1CCCCC1)S(C)(=O)=O,-5.9% (inactive)
7,CCOC(=O)c1ccc(CNC(=O)c2cc3cccc(OC)c3oc2=O)o1,-2.4% (inactive)
8,Oc1c(/C=N/c2ncn[nH]2)ccc2ccccc12,65.8% (active)
9,CC(C)C1Cc2c(sc3c2c(=O)n(Cc2ccccc2)c2nncn32)CO1 (stereo unspecified),1.7% (inactive)
10,CN(C)C=C1C(=O)c2ccccc2C1=O,48% (inactive)
11,CCn1ncc(C2=NOC(C(=O)NCc3ccccc3)C2)c1C (stereo unspecified),48.7% (inactive)
12,Cc1cc2c(c(=O)n1CCN(C)C)C(c1ccncc1)C(C#N)=C(N)O2 (stereo unspecified),20.9% (inactive)
13,O=C(c1ccco1)N1CCN(c2ncnc3c2[nH]c2ccccc23)CC1,21.1% (inactive)
14,Cc1ccccc1NC(=O)N1CCCC(c2nc(-c3ccc(C(C)C)cc3)no2)C1 (stereo unspecified),28.5% (inactive)
15,Cc1nnc(NC(=O)c2cc3n(n2)C(C(F)(F)F)CC(C2CC2)N3)s1 (stereo unspecified),-34.9% (inactive)
16,Cc1occc1-c1nnc(SCc2nc3ccccc3c(=O)n2CC#N)n1C,-5.4% (inactive)
17,COc1cc(C2=NOC(C(=O)NCc3ccco3)C2)cc(OC)c1OC (stereo unspecified),10.5% (inactive)
18,COc1ccc(OC)c(NC(=O)c2cc3n(n2)C(C(F)(F)F)CC(c2ccc4c(c2)OCO4)N3)c1 (stereo unspecified),42.4% (inactive)
19,COc1cc(NC(=O)Nc2ccccc2)c(OC)cc1NC(=O)CN1CCCCC1,-3.3% (inactive)
20,CC(Oc1ccccc1)C(=O)N1CCCc2ccccc21 (stereo unspecified),-9.7% (inactive)
21,Cc1csc(NC(=O)c2c(O)c3cccc4c3n(c2=O)CCC4)n1,-16.1% (inactive)
22,O=C(CN1CCN(CCOCCO)CC1)N1c2ccccc2Sc2ccc(Cl)cc21,-26% (inactive)
23,O=C(NCc1ccc(Cl)cc1)c1ccc(COCC(F)(F)F)o1,7.2% (inactive)
24,COCCN1Cc2c(sc(C)c2C)N(C(=O)c2ccccc2)C1,5.6% (inactive)

row,SMILES,cytotoxicity
1,CCOC(=O)CNC(=O)Nc1cc(C(C)(C)C)nn1-c1ccccc1,-5.3% (inactive)
2,Cc1ccc(S(=O)(=O)c2c(C)nn(C(C)(C)C)c2OC(=O)C2CCCC2)cc1,-5.1% (inactive)
3,Cc1ccc(-c2nnn(CC(=O)Nc3ccc(S(=O)(=O)N4CCC(C)CC4)cc3)n2)cc1,-2.5% (inactive)
4,COc1ccc(OC)c(-n2cnc3cc(C(=O)O)ccc32)c1,-15.9% (inactive)
5,COCc1[nH]nc2c1C1(C(=O)Nc3ccc(F)cc31)C(C#N)=C(N)O2 (stereo unspecified),-38.8% (inactive)
6,CN(C)CCCNC(=O)CCC1CCCCC1,1.5% (inactive)
7,CCOC(=O)c1c(C)oc2c1c1c(c3ccccc32)OCN(Cc2cccnc2)C1,29.9% (inactive)
8,CCOC(=O)CSC1=C(C#N)C(c2ccccc2OC)CC(=O)N1 (stereo unspecified),30.7% (inactive)
9,CCc1nnc(NC(=O)c2ccc(S(=O)(=O)N(CC)Cc3ccccc3)cc2)o1,33% (inactive)
10,CCc1ccc(C2CC(=O)N3CN(c4ccccc4)CSC3=C2C#N)cc1 (stereo unspecified),2.4% (inactive)
11,COc1ccc(OC)c(NC(=O)c2cc(-c3cc(Cl)ccc3O)n[nH]2)c1,1.7% (inactive)
12,Cc1nc(NC(=O)c2oc3ccccc3c2C)sc1C(=O)N(C)C,12.9% (inactive)
13,CCn1c(SCC(=O)NCc2cccs2)nnc1-c1ccncc1,-3.4% (inactive)
14,Cc1cc(=S)n(-c2ccccc2)n1C,-7.8% (inactive)
15,O=C(c1ccncc1)N1CCN(C(=O)c2ccncc2)CC1,-16.4% (inactive)
16,O=C(NCc1ccco1)c1cccc2ccccc12,-9% (inactive)
17,Cc1ccc2nc(NCCO)nc(-c3ccccc3)c2c1,16.3% (inactive)
18,O=C(CCN1c2ccccc2Sc2ccccc21)OCc1nnc(-c2ccccc2)o1,3.5% (inactive)
19,COc1ccccc1OCc1nnc(SCC(=O)Nc2ccc(C)cc2)n1C,-9.9% (inactive)
20,COc1ccccc1N1CCN(CCC(=O)Nc2ccc3c(c2)OCO3)CC1,7.5% (inactive)
21,Cc1c(-c2ccccc2)c(P(=O)(N2CCOCC2)N2CCOCC2)c2ccccn12,-4.4% (inactive)
22,O=C(OCCCc1ccncc1)c1ccc(S(=O)(=O)N2CCOCC2)cc1,-10.8% (inactive)
23,COc1ccc(OC)c2c(N)c(C#N)c(C(F)(F)C(F)(F)F)nc12,2.9% (inactive)
24,CCOc1cc(N2CCOCC2)c(OCC)cc1NC1=NCCCCC1,-3.3% (inactive)
